Assay outcomes: PubChem BioAssay, several laboratories
Y pestis TopoI – Yersinia pestis topoisomerase I inhibitors, primary screen, biochemical, cleavage product accumulation, plate reader, single point; activity, % at 10 µM; Y. pestis Topo-I cleavage product accumulation; hit rate 0.064% among 360,000; DNA topoisomerase I (Yersinia pestis CO92); in the data active means activity above about 50%, passing the limit was not always enough
GDH-TPI counter-1 – GDH-TPI coupling enzyme inhibitors, primary screen, artefact control for M. tuberculosis FBA inhibitor project, biochemical, absorbance, full deck | GDH-TPI coupled enzyme counterscreen, NADH absorbance | inhibition, % at 4.8 µM | hit rate 1.2% among 360,000 | AID 588335, 2011; in the data active means inhibition above about 30%
TcdB GH inh – TcdB glycohydrolase inhibitors, primary screen, biochemical, single point, plate reader | inhibition, % at 9.99 µM | Toxin B (Clostridioides difficile), P18177 | TcdB glycohydrolase enzymatic assay | AID 652162, 2013 | hit rate 0.24% among 350,000; in the data active means inhibition above about 10%
Mtb FBA inh – Mtb FBA enzyme inhibitors, primary screen, biochemical, fluorescence, strain H37Rv. Fructose-bisphosphate aldolase (Mycobacterium tuberculosis (strain ATCC 25618 / H37Rv)), …. purified M. tuberculosis FBA, fluorescence read-out. inhibition, % at 1 µM. hit rate 2.3% among 360,000. AID 588726, 2011
PrPC surface inh – inhibitors of human cell surface prion protein PrPC, primary screen, cell-based, TR-FRET; inhibition, % at 13.8 µM; TR-FRET read-out; hit rate 0.43% among 370,000; Major prion protein (Homo sapiens), P04156; in the data active means inhibition above about 24%
Mtb FBA confirm – M. tuberculosis aldolase blockers, biochemical, fluorescence, strain H37Rv, confirmation | shares compounds with Mtb FBA inh | purified M. tuberculosis FBA, fluorescence read-out | inhibition, % at 1 µM | hit rate 78% among 5,600 | AID 651616, 2012
GDH-TPI counter-2 – GDH-TPI coupling enzyme inhibitors, artefact control for M. tuberculosis FBA inhibitor project, biochemical, fluorescence, high throughput; GDH-TPI coupled enzyme counterscreen; shares compounds with Mtb FBA inh; inhibition, % at 1 µM; AID 652141, 2013; hit rate 81% among 5,600; in the data active means inhibition above about 10%
Large screens that a line does not name were inactive (follow-up assays come after a bar, where shown). A selection: hits, their analogues and other compounds. The true share with any hit is near 3.2%. Unless noted, no stated cut-off is given here; in the data, active means inhibition above about 27%; inactive means the rest.

CN1CCN(S(=O)(=O)c2ccc(N3CCN(C(c4ccccc4)c4ccccc4)CC3)nc2)CC1	Mtb FBA inh 81.0 | Mtb FBA confirm active | GDH-TPI counter-2 173.2
COc1ccc2c3c([nH]c2c1)[C@H](CO)NCC31CN(C(=O)C2CC2)C1	none (no result: Y pestis TopoI, GDH-TPI counter-1, Mtb FBA inh, PrPC surface inh)
COCC(C)NC(=O)CCS(=O)(=O)c1nc(-c2ccc(OC)cc2)cc(C(F)(F)F)n1 (configuration not stated)	GDH-TPI counter-1 36, Mtb FBA inh 78 (no result: TcdB GH inh) | Mtb FBA confirm active | GDH-TPI counter-2 active
CCN(C(=O)COC(=O)c1cc(-c2cccs2)nc2ccccc12)C1CCS(=O)(=O)C1 (configuration not stated)	Mtb FBA inh 71.9 | Mtb FBA confirm 45.1 | GDH-TPI counter-2 45.0
COc1ccc(OC)c(/C=N/NC(=O)c2ccncc2)c1	none
COc1cccc(/C=C/C(=O)OC(C)C(=O)Nc2c(C)n(C)n(-c3ccccc3)c2=O)c1 (configuration not stated)	Mtb FBA inh 28.7 | Mtb FBA confirm 122.4 | GDH-TPI counter-2 101.2
CNC(=O)/C(C#N)=C/c1c(N2CCN(c3ccc(OC)cc3)CC2)nc2c(C)cccn2c1=O	Mtb FBA inh 37 | Mtb FBA confirm active | GDH-TPI counter-2 142
Cc1cccc(C2Nc3ccccc3C(=O)N2CCc2ccccc2)n1 (configuration not stated)	Mtb FBA inh 73 | Mtb FBA confirm active | GDH-TPI counter-2 active
COc1ccc(S(=O)(=O)Nc2ccc3c(c2)C(=O)N([C@H](C)CO)C[C@H](C)[C@H](CN(C)Cc2ccncc2)OCCCC[C@@H](C)O3)cc1	none (no result: Y pestis TopoI, GDH-TPI counter-1, Mtb FBA inh, PrPC surface inh)
OC[C@@H]1[C@H](c2ccc(-c3cccnc3)cc2)[C@H]2CN(CC3CCOCC3)CCCCN12	none (no result: Y pestis TopoI, GDH-TPI counter-1, Mtb FBA inh, PrPC surface inh)
Clc1ccc2nc(-c3ccccc3)c(Cc3ccccc3)n2c1	none
O=C(Nc1ccccn1)c1ccc(Br)c(S(=O)(=O)N2CCCCC2)c1	Mtb FBA inh 51 | Mtb FBA confirm active | GDH-TPI counter-2 active
COc1ccc(NS(=O)(=O)c2ccc(S(=O)(=O)N3CCCC3)cc2)cc1	none (no result: TcdB GH inh)
COc1ccc(-c2cc(C(F)(F)F)n3ncc(C(=O)NCc4ccco4)c3n2)cc1	Mtb FBA inh 30.5 (no result: TcdB GH inh) | Mtb FBA confirm 165.0 | GDH-TPI counter-2 145.3
COc1ccccc1-c1sc2cc3c(cc2c1C#Cc1cncn1C)OCO3	Mtb FBA inh 48 | Mtb FBA confirm 88 | GDH-TPI counter-2 61
CC(C)n1ncc2c(C(=O)NCc3cccnc3)cc(C3CC3)nc21	Mtb FBA inh 54 | Mtb FBA confirm active | GDH-TPI counter-2 active
CCCCC(=O)NC(c1ccc(Cl)cc1Cl)c1ccc2cccnc2c1O (configuration not stated)	none
CC=Cc1ccc2n(c1=O)C[C@@H]1[C@@H](CO)[C@H](C(=O)NCc3ccccc3F)N(S(C)(=O)=O)[C@H]21 (mixture of isomers)	none (no result: Y pestis TopoI, GDH-TPI counter-1, Mtb FBA inh, PrPC surface inh)
COc1cccc(N2CCN(C(=O)c3ccc(Cl)c(NC4=NC5CS(=O)(=O)CC5S4)c3)CC2)c1 (configuration not stated)	none
COc1ccc2c(c1OC)c(=O)n1c3ccc(OC(C)C(=O)NCCN4CCOCC4)cc3c3ccnc2c31 (configuration not stated)	Mtb FBA inh 91.1 | Mtb FBA confirm 84.0 | GDH-TPI counter-2 67.7
CCOC(=O)c1c(-c2ccc(C)cc2)cn2ccccc12	Mtb FBA inh 89 (no result: TcdB GH inh) | Mtb FBA confirm 106 | GDH-TPI counter-2 80
Cc1ccc(Cc2c(-c3ccco3)nc3ccc(C)cn23)cc1	none (no result: Y pestis TopoI, GDH-TPI counter-1)
COC(=O)c1ccc([C@@H]2C=C(C(=O)NCc3ccccc3)O[C@H](OCCCCO)C2)cc1	none (no result: Y pestis TopoI, GDH-TPI counter-1, Mtb FBA inh, PrPC surface inh)
COCC(=O)Nc1ccc2c(c1)[C@H]1C[C@@H](CC(=O)NC3CCCCC3)O[C@@H](CO)[C@H]1O2	none (no result: Y pestis TopoI, GDH-TPI counter-1, Mtb FBA inh, PrPC surface inh)
O=C(NCCc1ccccc1)c1ccc2[nH]c(=O)c(=O)[nH]c2c1	Mtb FBA inh 33 | Mtb FBA confirm 32 | GDH-TPI counter-2 19
Cc1cc(C)n2ncc(C(=O)NCc3cccnc3)c2n1	Mtb FBA inh 42 (no result: TcdB GH inh) | Mtb FBA confirm 43 | GDH-TPI counter-2 42
CN(C)C(=O)c1ccc(-c2ccc(C3[C@@H]4CN(C(=O)C5CCOCC5)C[C@H]3N4)cc2)cc1 (some centres not stated)	none (no result: Y pestis TopoI, GDH-TPI counter-1, Mtb FBA inh, PrPC surface inh)
NC(=O)C1CCCN(C(=O)Nc2cccc3ccccc23)C1 (configuration not stated)	Mtb FBA inh 40 (no result: TcdB GH inh) | Mtb FBA confirm 60 | GDH-TPI counter-2 46
COC(=O)CCS(=O)(=O)c1nc(-c2ccccc2)cc(C(F)(F)F)n1	none (no result: TcdB GH inh, PrPC surface inh)
